RGS12 GoLoco inh – qHTS Assay for Inhibitors of RGS12 GoLoco Motif Activity (Red Fluorophore); Potency, µM (top dose mostly 61.6 µM), inactives show at the top dose activity, negative = inhibition, most hits filed as inhibitors; Guanine nucleotide-binding protein G(i) subunit alpha-1 (Homo sapiens), P63096; 0.44% of 230,000 active; Gai1:RGS12 GoLoco peptide FP, rhodamine, 10 min; active = well fitted inhibition curve with a large enough effect, not every such curve was filed as active; inactive = no such curve, though single readings can be large or run the other way; note: % is set by controls: 0 for no effect and ±100 for the full control effect; nearly all actives have a fitted effect of over 30% in size
Target sequence (P63096 whole entry, looked up): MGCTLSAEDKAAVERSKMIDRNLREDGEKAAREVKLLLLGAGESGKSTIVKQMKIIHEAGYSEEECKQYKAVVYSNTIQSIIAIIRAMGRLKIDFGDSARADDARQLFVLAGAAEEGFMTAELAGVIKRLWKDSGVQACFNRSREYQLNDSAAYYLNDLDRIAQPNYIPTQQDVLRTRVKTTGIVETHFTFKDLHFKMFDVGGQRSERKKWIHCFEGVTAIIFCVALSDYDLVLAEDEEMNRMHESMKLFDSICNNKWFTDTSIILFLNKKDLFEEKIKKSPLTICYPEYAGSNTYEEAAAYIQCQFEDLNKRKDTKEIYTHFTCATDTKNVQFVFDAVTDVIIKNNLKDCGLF
BRCA1 expr act – qHTS Assay to Identify Small Molecule Activators of BRCA1 Expression | MCF7-BRCA1-FFLuc reporter, luminescence, 48 h; response scale: scaled: vehicle 0%, 10 µM genistein 100% | Potency, µM (doses to about 46.1 µM), for inactives: at the highest dose activation, most hits filed as activators | 1.1% of 380,000 active | AID 624202, 2012; note: nearly all actives have a fitted effect of over 80% in size
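Using MCF7 cells harboring a BRCA1 firefly luciferase reporter, plated 2 h before compound pinning, the screen measured luminescence after 48 h incubation. Responses were normalized to DMSO and 10 microM genistein, then fitted for concentration-effect.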
ERG Ets-DNA blk – qHTS for Small Molecule Inhibitors of the ERG Ets/DNA interaction | Potency, µM (series often up to 76.9 µM), for inactives: top-dose FP activity, negative = inhibition, most hits filed as inhibitors | 0.028% of 370,000 active | Transcriptional regulator ERG (Homo sapiens), P11308 | fluorescence polarization, His-ERG Ets domain / labelled DNA | AID 624246, 2012; active = well fitted inhibition curve with a large enough effect in the polarisation, with a control signal flat; inconclusive = small, poorly fitted or top-dose-only effect, or effect the other way, or a change in a side signal; inactive = no such curve, though single readings can be large or run the other way; the % refers to the polarisation;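 note: polarization taken with two DNA probes labelled with fluorescein and Texas red; % of control where 0% means no effect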
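His-tagged ERG Ets domain (1 uM in the protein solution; 300mM KCl, 50mM Tris-HCl, 1mM EDTA, 1mM DTT, pH 7.5) received compound, then a probe mix of 5 nM fluorescein-DNA and 100nM Texas-615-DNA. Fluorescence polarization was read for both dyes.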
Apoferritin bind – qHTS Assay for Identification of Novel General Anesthetics | AID 485281, 2010 | 0.074% of 350,000 active | Potency, µM (highest dose often 77.5 µM), inactives show at the top dose activity change, negative = displacement, actives largely listed as inhibitors | apoferritin/1-aminoanthracene competitive binding, fluorescence; note: % is set by controls: 0 for no effect and ±100 for the full control effect; nearly all actives have a fitted effect of over 20% in size
Target sequence (P02791 2-175 limits assumed): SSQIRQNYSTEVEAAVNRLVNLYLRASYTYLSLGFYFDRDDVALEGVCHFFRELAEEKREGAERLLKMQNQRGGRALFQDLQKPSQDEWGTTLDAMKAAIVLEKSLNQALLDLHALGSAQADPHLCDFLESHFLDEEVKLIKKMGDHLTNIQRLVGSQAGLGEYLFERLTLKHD
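In PBS, apoferritin at 10 uM is loaded with 1-AMA from a 50% saturated solution. After 10 min of compound exposure at ambient temperature, reduced 535 nm fluorescence indicates probe displacement.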
* hit, by the source's call; [ ] = remark or other dose. An excerpt weighted towards active compounds, which were near 1.2% of everything screened. Unless noted, calls come from the whole dose curve; as a rule, active = well fitted curve in the direction sought with a large enough effect; inconclusive = small, poorly fitted or top-dose-only effect, or another doubt; inactive = no such curve, though single readings can be large; an effect the other way counts as inactive or inconclusive. Potency is the fitted concentration of half-maximal effect.

For Cc1cc(C)nc(N/N=C/C(Cl)=C/c2ccccc2)n1 the results were RGS12 GoLoco inh 23%, BRCA1 expr act 10µM*, ERG Ets-DNA blk -6% and Apoferritin bind -9%.
O=c1oc(-c2ccc(C(F)(F)F)cc2)nn1Cc1cc(Cl)ccc1O was read as Apoferritin bind -21%.
Screening C(=C\c1cnc2ccccc2n1)/c1ccc2c(c1)OCO2 returned BRCA1 expr act -70%.
For CN(C)c1ccc(NC(=O)CN2CCc3ccccc3C2)cc1 the results were BRCA1 expr act 11µM*, ERG Ets-DNA blk -5% and Apoferritin bind -12%.
For COc1cc(-c2nnn(CC(=O)N3CCOCC3)n2)cc(OC)c1OC the results were RGS12 GoLoco inh -2%, BRCA1 expr act -2%, ERG Ets-DNA blk 0% and Apoferritin bind -7%.
For O=C(Nc1ncccc1Cl)c1ccc2c(c1)OCCO2 the results were RGS12 GoLoco inh 14%, BRCA1 expr act 8.9µM*, ERG Ets-DNA blk 4% and Apoferritin bind -6%.
CCCOC(=O)c1ccc(NC(=O)C2CCCO2)cc1 (stereo not given) was read as RGS12 GoLoco inh -1%, BRCA1 expr act 11µM*, ERG Ets-DNA blk -1% and Apoferritin bind -4%.
`CC1=CC(c2ccccc2)=Nc2ccc(C)cc2N1` gave RGS12 GoLoco inh 3%, BRCA1 expr act 7.1µM*, ERG Ets-DNA blk 2% and Apoferritin bind -13%.
CC1=NN(C(N)=S)C(=O)C1N=Nc1ccc(S(N)(=O)=O)cc1 (stereo not given) was read as BRCA1 expr act 26%, ERG Ets-DNA blk -2% and Apoferritin bind -23%.
COC(=O)C1=C(C(=O)OC)[C@@H]2N(C)c3ccc(OC)cc3[C@@]23C[C@@H](C(=O)OC)N(C(C)=O)C3=N1 was read as RGS12 GoLoco inh 0%[14.2 µM].
Screening Cc1ccc(-n2ccn(CC(=O)c3ccc(F)cc3)c(=O)c2=O)cc1C returned ERG Ets-DNA blk 7% and Apoferritin bind -5%.
Screening Cc1ccccc1Nc1nc2ccccc2s1 returned RGS12 GoLoco inh -1%, BRCA1 expr act 3.5µM*, ERG Ets-DNA blk -12% and Apoferritin bind inconclusive.
For CC(C)(C)Nc1nc(Cl)nc(Nc2ccccc2)n1 the results were BRCA1 expr act 11µM*, ERG Ets-DNA blk 2% and Apoferritin bind -16%.
For Cc1ccc(CC(=O)NCc2nc(-c3cccc(C)c3)no2)cc1 the results were ERG Ets-DNA blk 0% and Apoferritin bind inconclusive.
`COc1cccc(Nc2nc(CC(C)=O)ns2)c1` gave RGS12 GoLoco inh -9%, BRCA1 expr act 11µM*, ERG Ets-DNA blk -2% and Apoferritin bind -19%.
For O=C(/C=C/c1ccc(O)cc1)OC[C@H]1O[C@@H](Oc2c(-c3ccc(O)cc3)oc3cc(O)cc(O)c3c2=O)[C@H](O)[C@@H](O)[C@@H]1O the results were Apoferritin bind 4%.
O[C@@H](c1cc(C(F)(F)F)nc2c(Cl)cc(Cl)cc12)C1CCCCN1 (stereo not given in full) was read as RGS12 GoLoco inh -1%[14.2 µM].
For COCCNC(=O)c1cc2cc3ccc(OC)cc3nc2o1 the results were BRCA1 expr act inconclusive, ERG Ets-DNA blk -6% and Apoferritin bind 53%.
For O=C(CSc1nnc(-c2ccccc2Cl)o1)N1CCCC1 the results were BRCA1 expr act 7.1µM*, ERG Ets-DNA blk 7% and Apoferritin bind -8%.
Cc1ccc(C(=O)N2c3ccccc3CC2C)o1 (stereo not given) was read as RGS12 GoLoco inh 11%, BRCA1 expr act 4µM*, ERG Ets-DNA blk 5% and Apoferritin bind inconclusive.
`O=C(Cc1cccs1)Nc1nc(-c2ccccc2)cs1` gave RGS12 GoLoco inh -4%, BRCA1 expr act -24%, ERG Ets-DNA blk -4% and Apoferritin bind -7%.
COc1cc(C(c2c(C)[nH][nH]c2=O)c2c(C)[nH][nH]c2=O)ccc1OCc1ccc([N+](=O)[O-])cc1 was read as RGS12 GoLoco inh -9%, BRCA1 expr act 3.2µM*, ERG Ets-DNA blk -12% and Apoferritin bind inconclusive.
Cc1ccc2oc(-c3ccco3)cc(=O)c2c1 was read as RGS12 GoLoco inh 5%, BRCA1 expr act 3.5µM*, ERG Ets-DNA blk 10% and Apoferritin bind -12%.
Screening CCC(Sc1nc2c(sc3ccccc32)c(=O)n1CCCC(=O)NC1CCCC1)C(=O)Nc1cccc(OC)c1 (stereo not given) returned ERG Ets-DNA blk 2% and Apoferritin bind 5%.
For C/C(CCC(=O)OC[C@@H]1O[C@H](C#Cc2ccccc2)C=C[C@@H]1Oc1ccc(C)cc1)=N/O[C@@H](C)c1cn([C@H](CO)Cc2ccccc2)nn1 the results were Apoferritin bind 0%[15.3 µM].
For O=C(Nc1ccc2oc(=O)ccc2c1)c1cc2ccccc2o1 the results were RGS12 GoLoco inh -6%, BRCA1 expr act 2.5µM*, ERG Ets-DNA blk -1% and Apoferritin bind -13%.
Screening CCc1noc(-c2ccc(N3CCC(C)CC3)c([N+](=O)[O-])c2)n1 returned BRCA1 expr act 8.9µM*, ERG Ets-DNA blk -4% and Apoferritin bind -20%.
Screening CC[n+]1c(C)cc2c(sc3ccccc32)c1C returned RGS12 GoLoco inh 4.5µM*, BRCA1 expr act -5%, ERG Ets-DNA blk -2% and Apoferritin bind 4%.
O=C(/C=C/c1cccc(Oc2ccccc2)c1)N1CCOCC1 was read as RGS12 GoLoco inh -1%, BRCA1 expr act 8.9µM*, ERG Ets-DNA blk 2% and Apoferritin bind -8%.
`COc1ccc(CSc2nnc(C)s2)cc1F` gave RGS12 GoLoco inh -6%, BRCA1 expr act 4.5µM*, ERG Ets-DNA blk 4% and Apoferritin bind -14%.
For NS(=O)(=O)c1ccc(N/C=C\C(=O)c2ccc(F)cc2)cc1 the results were RGS12 GoLoco inh 2%, BRCA1 expr act 1µM*, ERG Ets-DNA blk -1% and Apoferritin bind 3%.
CCCCn1nnnc1SCC(=O)Nc1ccc(N(C)C)cc1 was read as RGS12 GoLoco inh 10µM*, BRCA1 expr act 0%, ERG Ets-DNA blk -6% and Apoferritin bind -15%.
NC(=O)COc1ccccc1 was read as RGS12 GoLoco inh -4%, BRCA1 expr act 10%, ERG Ets-DNA blk 5% and Apoferritin bind 4%.

Screening data (PubChem BioAssay)
